Experimental data taken from PubChem BioAssay AID652175 (National Center for Advancing Translational Sciences (NCATS), 2013).
Results filed as inconclusive are left out. Entries that show only a call come without a potency. Active and inactive are the calls of the source. Calls come from the whole dose curve; as a rule, active = well fitted inhibition curve with a large enough effect; inconclusive = small, poorly fitted or top-dose-only effect; inactive = no such curve, though single readings can be large or run the other way.

Assay: qHTS Assay for Lipid Storage Modulators: S3 Assay against Probe and Analogs
Settings: Drosophila S3 cells, BODIPY lipid droplet fluorescence, 18-24 h, oleic acid added to induce droplets; series mostly up to 46.1 µM
Excerpt: Storing lipids as a reservoir for energy or the anabolism of elementary metabolites is a common feature of probably all cells and is conserved from bacteria to humans. The universal cellular lipid storage organelle is the so-called lipid storage droplet (LD). Although ubiquitous, LDs share a simple structure composed of a hydrophobic core that harbors the storage lipids, which is shielded by a droplet-specific phospholipid monolayer to which proteins are attached. The current model of LD biogenesis involves an incorporation of the lipid core into the membrane leaflets of the endoplasmic reticulum (ER) followed by a subsequent budding-like maturation of a LD, which ultimately pinches off. Once released, LD volume can increase by localized lipogenesis or fusion of existing droplets. Storage lipids are re-mobilized enzymatically by lipase activity. Lipase regulation in the adipocyte is heavily studied and involves multiple components including catecholamine signaling, the LD-associated proteins Perilipin and comparative gene identification-58 (CGI-58) and at least two lipases named hormone sensitive lipase (HSL) and adipocyte triglyceride lipase (ATGL). LD regulation outside of the adipocyte is poorly understood and only few components are known. However, there is an urgent need to learn more about ectopic fat depots as mislocalized storage of lipids, for example in the liver or muscle, is an eminent health problem associated with insulin resistance or the metabolic syndrome. We developed a laser-scanning cytometer assay to enable 1,536-well screening and combined the results of the small molecules screen with an RNAi database based on lipid storage. In this assay we tested analogs of the probe against the original qHTS assay, which involved drosophila melanogaster cells (S3), to see if these small molecules could disrupt lipid storage. NIH Molecular Libraries Probe Production Centers Network [MLPCN] NIH Chemical Genomics Center [NCGC] MLPCN Grant: MH085686 Assay Submitter (PI): Mathias Beller, Max-Planck-Institut fur Biophysikalische Chemie
qHTS was performed with embryonic Drosophila S3 cells (Bloomington Drosophila Genomics Resource Center [DGRC]). We dispensed 4 uL of cells at 1.25 x 10^6 cells/mL into LoBase Aurora COC 1,536-well plates (black walled, clear bottom) with a bottle-valve solenoid-based dispenser (Aurora) to obtain 5,000 cells/well. Triacsin C (Sigma-Aldrich T-4540), an inhibitor of long-chain fatty acyl CoA synthetase that blocks synthesis of triglycerides, was used as a positive control for lipid under-storage. A total of 23 nL of compounds dissolved in DMSO at different concentrations were transferred to the assay plates using a Kalypsys pin tool equipped with a 1,536-pin array containing 10-nL slotted pins (FP1S10, 0.457-mm diameter, 50.8 mm long; V&P Scientific). The final DMSO concentration was 0.46%. One microliter of oleic acid at 400 uM (Calbiochem, #4954) was added to induce lipid droplet formation in the cells, and the plates were lidded with stainless steel rubber gasket lined lids containing pinholes. After 18-24 h incubation at 25 0C and 95% humidity, 4 uL of the BODIPY lipid dye 493/503 (1:2000, Molecular Probes) and the Cell Tracker Red CMTPX dye (Life Technologies, # 34552) were added to the wells to stain lipid droplets and enumerate cell number, respectively. Fluorescence was detected by excitation of the fluorophores with a 488-nm laser on an Acumen Explorer (TTP Lab Tech). The total intensity in channel 1 (500-530 nm) reflected lipid droplet accumulation. Cells were detected using channel 3 (575-640 nm) with 5-um width and 100-um depth filters. The ratio of the total intensity in PMT channel 1 over total intensity of channel 3 was also calculated. Percent activity was computed relative to an internal control (100% inhibited lipid droplet deposition due to the presence of 20 uM Triacsin C), which was added to 32 wells/plate.

Row | SMILES | Potency
1 | CCOc1ccc(CCNC(=O)c2cc3ccccc3n2Cc2cccc(C)c2)cc1OCC | 3.3 nM (active)
2 | CCOc1ccc(CCNC(=O)c2ccc(C(=O)c3ccccc3)cc2)cc1OCC | inactive
3 | CCOc1ccc(CCNC(=O)c2cc3sccc3n2Cc2ccc(F)cc2F)cc1OCC | 16.6 nM (active)
4 | CCOc1ccc(CCNC(=O)c2cc3sccc3n2CCN(C)C)cc1OCC | 2350 nM (active)
5 | CCOc1ccc(CCNC(=O)c2ccccc2)cc1OCC | inactive
6 | CCOc1ccc(CCNC(=O)c2cc3ccccc3n2CCN2CCOCC2)cc1OCC | inactive
7 | CCOc1ccc(CCNC(=O)c2cc3ccccc3n2Cc2ccccn2)cc1OCC | 118 nM (active)
8 | CCOc1ccc(CCNC(=O)c2cc3cnccc3n2Cc2cccc(C)n2)cc1OCC | inactive
9 | CCOc1ccc(CCNC(=O)c2cc3ccncc3n2Cc2cccc(C)n2)cc1OCC | inactive
10 | CCOc1ccc(CCNC(=O)c2ccc(Oc3ccccc3)cc2)cc1OCC | inactive
11 | CCOc1ccc(CCNC(=O)c2cc3ccccc3n2Cc2cccc(C)n2)cc1OCC | 13.2 nM (active)
